Test results reported in publication PMC7862700, “An all-to-all approach to the identification of sequence-specific readers for epigenetic DNA modifications on cytosine”.

Key:
Test in all cases: DAPPL (digital affinity profiling via proximity ligation, sequencing); 10 mM Tris-HCl pH 7.5, 50 mM NaCl, 1 mM DTT, 4% glycerol, room temperature, 30 min; GST-TFs on glutathione beads, 16-mer random dsDNA library, 0.1% formaldehyde crosslink after washing; high values mean tight binding
Settings in all cases: protein: recombinant; tags: N-terminal GST; dsDNA, one strand shown
FLI1 = biological target: T1, FLI1 (Homo sapiens, UniProt Q01543 1-452)
T1 sequence: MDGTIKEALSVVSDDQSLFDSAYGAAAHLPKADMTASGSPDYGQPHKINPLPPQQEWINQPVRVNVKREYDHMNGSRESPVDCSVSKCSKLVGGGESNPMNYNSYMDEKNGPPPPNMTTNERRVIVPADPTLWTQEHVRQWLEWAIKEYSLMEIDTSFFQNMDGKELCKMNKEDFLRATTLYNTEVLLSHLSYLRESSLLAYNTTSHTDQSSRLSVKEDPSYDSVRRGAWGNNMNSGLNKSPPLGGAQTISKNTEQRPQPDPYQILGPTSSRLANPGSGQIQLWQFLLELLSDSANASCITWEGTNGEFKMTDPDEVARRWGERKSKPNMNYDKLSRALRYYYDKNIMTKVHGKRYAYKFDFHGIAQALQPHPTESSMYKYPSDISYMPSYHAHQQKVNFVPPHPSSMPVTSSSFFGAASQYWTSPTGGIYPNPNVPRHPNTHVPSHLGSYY
Method in brief: (§1)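 A tag-only sample was pooled with DNA-barcoded human transcription factors that had been expressed in yeast as GST fusions and captured on glutathione beads. The pools were incubated for 30 min at room temperature with 200 nmole of a random double-stranded 16-mer DNA library in Tris/NaCl/DTT/glycerol buffer, then washed, crosslinked with 0.1% formaldehyde, proximity-ligated (BsaI/T4 ligase, 1 h, 37 °C), PCR-amplified and sequenced on an Illumina NextSeq500. Binding signal is each hexamer's read frequency for a factor divided by its frequency for the tag-only sample.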

ELK1 = biological target: T2, ELK1 (Homo sapiens, UniProt P19419 1-428)
T2 sequence: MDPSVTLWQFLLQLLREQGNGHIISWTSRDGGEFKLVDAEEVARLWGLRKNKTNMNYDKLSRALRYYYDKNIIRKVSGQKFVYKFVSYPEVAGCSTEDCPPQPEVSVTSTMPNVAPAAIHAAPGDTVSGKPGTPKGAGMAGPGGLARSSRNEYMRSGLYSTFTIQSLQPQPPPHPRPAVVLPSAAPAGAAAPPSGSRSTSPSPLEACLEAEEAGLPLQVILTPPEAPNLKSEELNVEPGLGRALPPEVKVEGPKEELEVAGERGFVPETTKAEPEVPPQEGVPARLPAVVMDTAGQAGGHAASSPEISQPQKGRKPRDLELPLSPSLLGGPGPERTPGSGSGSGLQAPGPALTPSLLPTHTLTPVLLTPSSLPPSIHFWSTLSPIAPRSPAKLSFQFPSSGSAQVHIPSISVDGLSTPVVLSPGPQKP
Method in brief: as §1

GABPA = biological target: T3, GABPA (Homo sapiens, UniProt Q06546 1-454)
T3 sequence: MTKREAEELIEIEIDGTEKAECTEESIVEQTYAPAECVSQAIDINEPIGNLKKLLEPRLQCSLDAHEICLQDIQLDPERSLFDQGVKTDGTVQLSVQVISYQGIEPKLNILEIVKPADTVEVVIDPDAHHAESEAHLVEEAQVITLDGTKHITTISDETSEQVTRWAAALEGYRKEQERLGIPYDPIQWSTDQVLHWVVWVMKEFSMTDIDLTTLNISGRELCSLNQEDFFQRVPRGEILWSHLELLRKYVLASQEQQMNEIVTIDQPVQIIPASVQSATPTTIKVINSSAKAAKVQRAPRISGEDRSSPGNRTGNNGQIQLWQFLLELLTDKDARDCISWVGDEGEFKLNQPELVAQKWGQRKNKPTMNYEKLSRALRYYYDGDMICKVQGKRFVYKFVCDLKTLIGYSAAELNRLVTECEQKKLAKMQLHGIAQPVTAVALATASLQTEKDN
Method in brief: as §1

ERG = biological target: T4, ERG (Homo sapiens, UniProt P11308 1-479)
T4 sequence: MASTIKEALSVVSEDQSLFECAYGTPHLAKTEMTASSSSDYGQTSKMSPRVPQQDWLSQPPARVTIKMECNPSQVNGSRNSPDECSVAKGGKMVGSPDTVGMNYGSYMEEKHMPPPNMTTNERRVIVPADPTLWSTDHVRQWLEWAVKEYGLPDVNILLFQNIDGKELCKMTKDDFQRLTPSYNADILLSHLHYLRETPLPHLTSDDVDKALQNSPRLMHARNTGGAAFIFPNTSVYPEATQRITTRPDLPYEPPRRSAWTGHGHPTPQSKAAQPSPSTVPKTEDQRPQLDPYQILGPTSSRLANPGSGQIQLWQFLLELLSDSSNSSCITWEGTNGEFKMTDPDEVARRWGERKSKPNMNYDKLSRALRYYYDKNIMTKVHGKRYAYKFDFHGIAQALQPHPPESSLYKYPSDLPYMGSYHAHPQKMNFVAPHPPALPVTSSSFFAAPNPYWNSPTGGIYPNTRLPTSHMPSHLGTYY
Method in brief: as §1

ELF1 = ELF1 (Homo sapiens, UniProt P32519 1-619)
Method in brief: as §1

EHF = biological target: T5, EHF (Homo sapiens, UniProt Q9NZC4 1-300)
T5 sequence: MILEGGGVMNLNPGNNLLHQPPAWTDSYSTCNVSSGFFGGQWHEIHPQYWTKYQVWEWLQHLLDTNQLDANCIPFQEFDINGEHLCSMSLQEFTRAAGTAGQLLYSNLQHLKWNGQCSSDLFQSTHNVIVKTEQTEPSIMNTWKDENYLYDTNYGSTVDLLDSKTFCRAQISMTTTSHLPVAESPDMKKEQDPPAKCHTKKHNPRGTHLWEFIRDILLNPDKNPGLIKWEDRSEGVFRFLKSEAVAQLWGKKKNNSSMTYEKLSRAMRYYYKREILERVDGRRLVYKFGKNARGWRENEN
Method in brief: as §1

SPI1 = SPI1 (Homo sapiens, UniProt P17947 1-270)
Method in brief: as §1

SPIB = SPIB (Homo sapiens, UniProt Q01892 1-262)
Method in brief: as §1

ELK3 = biological target: T6, ELK3 (Homo sapiens, UniProt P41970 1-407)
T6 sequence: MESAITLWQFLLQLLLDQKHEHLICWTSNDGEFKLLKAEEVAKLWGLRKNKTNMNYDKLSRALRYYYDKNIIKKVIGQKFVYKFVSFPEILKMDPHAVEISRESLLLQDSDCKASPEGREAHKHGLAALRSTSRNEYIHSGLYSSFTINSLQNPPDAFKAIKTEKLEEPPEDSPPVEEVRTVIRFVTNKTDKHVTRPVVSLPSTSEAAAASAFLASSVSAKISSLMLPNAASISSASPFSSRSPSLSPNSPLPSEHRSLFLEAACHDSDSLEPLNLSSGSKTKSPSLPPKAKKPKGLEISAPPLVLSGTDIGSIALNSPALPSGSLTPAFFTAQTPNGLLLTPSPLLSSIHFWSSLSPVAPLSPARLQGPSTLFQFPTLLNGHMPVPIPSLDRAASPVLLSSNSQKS
Method in brief: as §1

Sequence of ELF1 (P32519 whole entry): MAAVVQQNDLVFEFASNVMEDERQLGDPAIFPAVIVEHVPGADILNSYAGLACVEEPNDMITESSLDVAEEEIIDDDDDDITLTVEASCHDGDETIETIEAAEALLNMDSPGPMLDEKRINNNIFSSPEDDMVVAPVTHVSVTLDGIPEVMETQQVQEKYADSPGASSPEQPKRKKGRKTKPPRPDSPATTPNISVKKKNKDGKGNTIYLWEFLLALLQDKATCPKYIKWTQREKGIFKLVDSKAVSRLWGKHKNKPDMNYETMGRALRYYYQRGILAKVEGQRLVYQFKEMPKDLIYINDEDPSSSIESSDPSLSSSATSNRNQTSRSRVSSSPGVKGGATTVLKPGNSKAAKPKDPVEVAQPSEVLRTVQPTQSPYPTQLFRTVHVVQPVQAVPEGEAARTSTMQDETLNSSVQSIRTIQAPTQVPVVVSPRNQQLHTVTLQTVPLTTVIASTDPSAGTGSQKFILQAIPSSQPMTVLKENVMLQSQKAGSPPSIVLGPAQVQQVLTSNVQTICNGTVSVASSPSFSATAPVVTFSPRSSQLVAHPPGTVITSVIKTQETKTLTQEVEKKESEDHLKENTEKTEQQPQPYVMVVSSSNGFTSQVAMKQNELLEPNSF
Sequence of SPIB (Q01892 whole entry): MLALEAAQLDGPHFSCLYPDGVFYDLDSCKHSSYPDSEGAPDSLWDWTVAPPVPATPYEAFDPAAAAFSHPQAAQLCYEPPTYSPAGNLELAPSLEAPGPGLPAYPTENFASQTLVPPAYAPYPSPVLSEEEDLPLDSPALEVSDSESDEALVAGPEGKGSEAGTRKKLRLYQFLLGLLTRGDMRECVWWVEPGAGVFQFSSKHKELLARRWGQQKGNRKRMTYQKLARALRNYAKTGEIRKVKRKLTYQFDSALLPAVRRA

What does the source list for CTTTTA?
binding signal (FLI1): 1.41 fold enrichment (6-mer frequency, TF over GST control); binding signal (ELK1): 1.28 fold enrichment (6-mer frequency, TF over GST control); binding signal (GABPA): 1.41 fold enrichment (6-mer frequency, TF over GST control); binding signal (ERG): 1.28 fold enrichment (6-mer frequency, TF over GST control); binding signal (ELF1): 1.29 fold enrichment (6-mer frequency, TF over GST control); binding signal (EHF): 1.28 fold enrichment (6-mer frequency, TF over GST control); binding signal (SPI1): 1.4 fold enrichment (6-mer frequency, TF over GST control); binding signal (SPIB): 1.35 fold enrichment (6-mer frequency, TF over GST control); binding signal (ELK3): 1.4 fold enrichment (6-mer frequency, TF over GST control)
